The record followed here is PubChem BioAssay AID2320 (National Center for Advancing Translational Sciences (NCATS), 2010).

Inconclusive results are not listed. A number with no mark means an inactive call. Active and inactive are the calls of the source. Calls come from the whole dose curve.
Potency is the fitted concentration of half-maximal effect.

This experiment is described as follows: A qHTS for Small Molecule Inhibitors of Shiga Toxin (Confirmatory). For activity, positive = inhibition of toxin: 0% is about no effect. Note: nearly all actives have a fitted effect of over 75% in size. Conditions: Cell-based Shiga toxin protection reporter assay; series mostly up to 38.3 µM; activity, positive = inhibition of toxin: at the top concentration.
Consider `CCc1nc2ccccc2c(=O)n1NCCc1ccccc1`, for which the “activity, positive = inhibition of toxin” value is 30.6%.

`Cc1cccc(C(=O)NC(NCCc2ccccc2)C(Cl)(Cl)Cl)c1` (stereo not drawn): the “activity, positive = inhibition of toxin” value was 24.6%.

For the molecule `Cc1cccc(N2CCN(C(=O)Cc3ccc(Br)cc3)CC2)c1C`, the Potency is 14.2 µM (active).

For `CC(=O)c1cccc(N2C(=O)C3C4CCC(C4=C(C)C)C3C2=O)c1` (stereo not drawn), the “activity, positive = inhibition of toxin” value was -18.1%.

Take `CCOC(=O)C1CCCN(c2nc3ccccc3nc2C(C#N)C(=O)OCC)C1` (stereo not drawn): the “activity, positive = inhibition of toxin” value was 38.5%.

Turning to `COC(=O)c1ccc(-c2ncc(-c3cccc4ccccc34)o2)cc1`, the Potency was 7.11 µM (active).

As to `O=C1C(Cl)=C(Nc2ccccc2)C(=O)c2ccccc21`, the Potency is 3.18 µM (active).

Consider `Cc1c(C(=O)Nc2nc3ccccc3[nH]2)oc2ccc(Br)cc12`, for which the Potency is 11.3 µM (active).

As for `CSc1ccc(/C=C/C(=O)N2CCN(c3ccccn3)CC2)cc1`, the “activity, positive = inhibition of toxin” value was -0.0265%.

Take `Cc1nc(N2CCN(C(=O)c3ccco3)CC2)nc2c1C(=O)CCC2`: the Potency is 6.34 µM (active).

`O=C(Cc1c[nH]c2ccccc12)NCc1ccc(Cl)cc1`: the “activity, positive = inhibition of toxin” value was -8.01%.

With `COc1cccc(OC)c1OCCCOc1ccc(C)cc1Br`, the “activity, positive = inhibition of toxin” value is 28.7%.

For the molecule `CN(C)C(CNC(=O)CCC(=O)c1ccc(Br)cc1)c1ccccc1` (stereo not drawn), the “activity, positive = inhibition of toxin” value is -16%.

Turning to `Oc1ccc(C2C[C@H]3CC[C@@H]2C3)cc1O` (stereo partly drawn), the Potency is 22.5 µM (active).

Turning to `Cc1nnc(N2C(=O)C(=O)/C(=C(/O)c3ccc4c(c3)OCCO4)C2c2ccc([N+](=O)[O-])cc2)s1` (stereo not drawn), the “activity, positive = inhibition of toxin” value is 3.86%.

For `Cn1nccc1C(=O)Nc1sc2c(c1C#N)CCCC2`, the Potency is 20 µM (active).

Take `Cc1cc(NC(=O)CSc2nc3ccsc3c(=O)n2Cc2ccccn2)n[nH]1`: the Potency is 25.2 µM (active).

On to `O=C(NC1CCCCC1)c1cccc(S(=O)(=O)N2CCCCC2)c1`, for which the “activity, positive = inhibition of toxin” value was -35.4%.

As for `CC1Cc2ccccc2N1Cc1cc(=O)n2ccsc2n1` (stereo not drawn), the “activity, positive = inhibition of toxin” value is -26.7%.

For `Cc1ccc2c(CN3CCCCC3C)cc(=O)oc2c1C` (stereo not drawn), the Potency is 0.01 µM (active).

As for `COC(=O)c1ccc(NC(=O)Cc2ccc(F)cc2)cc1`, the Potency is 5.65 µM (active).

Regarding `O=C(NCC1CCCO1)Nc1ccc2c(c1)OCO2` (stereo not drawn), the Potency was 22.5 µM (active).

For the molecule `CNC(=O)c1cccn(Cc2ccc(C(F)(F)F)cc2)c1=O`, the Potency was 0.1 µM (active).

For the molecule `COc1ccc(CNC(=O)C(OC(=O)c2ccco2)c2ccccc2F)cc1` (stereo not drawn), the “activity, positive = inhibition of toxin” value is -6.76%.

In the case of `CCN1CCN(Cc2c(O)ccc3c(=O)c(-c4ccc(OC)c(OC)c4)c(C(F)(F)F)oc23)CC1`, the “activity, positive = inhibition of toxin” value is 91.1%.

Consider `CCOc1ccccc1NC(=O)CCS(=O)(=O)c1cccs1`, for which the “activity, positive = inhibition of toxin” value is -34.2%.

Consider `O=S(=O)(c1ccsc1)N1CC=C(c2ccccc2)CC1`, for which the Potency is 2.83 µM (active).

Regarding `CCCCOC(=O)c1ccc(N=Nc2c(C)c(C#N)c(O)[nH]c2=O)cc1`, the Potency is 15.9 µM (active).

For `CCOC(=O)c1cnc2c(-c3cccc(Br)c3)cnn2c1C`, the Potency was 3.56 µM (active).

`Cc1cnc(NC(=O)c2c(Cl)cnn2C)s1`: the “activity, positive = inhibition of toxin” value is 24.6%.

For the molecule `COc1ccc(CNCC(=O)Nc2sccc2C#N)cc1`, the Potency was 20 µM (active).

With `COc1cccc(/C=C/C(=O)c2cccc([N+](=O)[O-])c2)c1OC`, the “activity, positive = inhibition of toxin” value was 39.5%.

In the case of `CCOc1ccc2nc(SCC(=O)NC3CCCCC3)[nH]c2c1`, the “activity, positive = inhibition of toxin” value was -7.39%.

In the case of `O=C(O)c1ccn(Cn2cnc3ccccc32)n1`, the “activity, positive = inhibition of toxin” value was -19.1%.

On to `Cc1ccc([N+](=O)[O-])cc1NC(=O)CSc1nncn1-c1ccccn1`, for which the “activity, positive = inhibition of toxin” value was 28.7%.

For the molecule `O=C(Cc1c(F)cccc1Cl)c1ccc(O)cc1O`, the “activity, positive = inhibition of toxin” value was 45.2%.

For the molecule `CCCc1cc(=O)oc2cc(C)cc(OCC(=O)NCc3ccccn3)c12`, the “activity, positive = inhibition of toxin” value was -31.3%.

Regarding `O=C(Cc1cccs1)Nc1nc(-c2ccc(F)c(F)c2)cs1`, the Potency was 6.34 µM (active).
